# High-throughput results deposited in PubChem by University of Kansas High Throughput Screening Laboratory.
# The list is not random: actives were taken first. Their share in the collection is about 3.5%.
# mHTT-CaM PPI inh: mHTT-calmodulin interaction abrogation; inhibition, % at 15 µM; AID 1671202; AlphaScreen His-mHTT/GST-CaM binding, luminescence; actives 3.6% (n = 190,000); P42858;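 note: 0% = both proteins with DMSO and 100% = one protein alone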
# Pf apPOL block: Pf-apPOL DNA polymerase inhibition; actives 0.25% (n = 210,000); Recombinant Pf-apPOL, molecular beacon fluorescence, 1.5 h; AID 1794808; inhibition, % at 10 µM
# * marks the source's active call; other numbers are inactive results; nt = no result given; ! = a repeat was not active. Cut-off read from the data, not from the text of the source: active = inhibition above about 50%; inactive = the rest.
SMILES,mHTT-CaM PPI inh,Pf apPOL block
Cc1ccc(C2=NNC3(S2)C(=O)Nc2ccc(C)cc23)cc1 (centres undefined),100*,0
O=C(NC(Nc1ccc(I)cc1)C(Cl)(Cl)Cl)c1cccs1 (centres undefined),84*,-3
Cc1ccsc1/C=C1\SC(N2CCCC2)=NC1=O,11,-3
Cc1ccc(-c2nc(C(=O)NC3CCCC3)cs2)n1C,42,0
CCCNC(=O)c1cnc2c(c(C)nn2C)c1Nc1ccc(C)cc1,4,-2
CCOc1cccc(NC(=O)c2nc(C)oc2C(F)(F)F)c1,nt,-9
CCN1CCN(c2ncc3c(n2)CCN(Cc2cccc(Br)c2)C3)CC1,57*,2
CS(=O)(=O)NC1CC2CC1CN2C(=O)Cc1ccc(Cl)cc1 (centres undefined),0,1
CCOC(=O)c1cnc2nc(C)ccc2c1Nc1ccc(F)c(Cl)c1,68*,-10
O=C1Nc2ccc(Br)cc2/C1=C/c1ccccc1Cl,11,-2
O=C(NCCOc1ccc(-c2ccccn2)nn1)c1cccs1,100*,-15
CCN(CC)Cc1c(O)ccc2c1OC(=Cc1ccc(C)cc1)C2=O,6,-22
COc1cc(C(=O)N2C(=S)C(c3ccccc3)=NC23CCCCC3)cc(OC)c1OC,4,-3
O=C(NCc1cccnc1)C1CCCN(c2ncnc3c2nc2n3CCCCC2)C1 (centres undefined),2,-1
Cc1ccc(N=CC=C2OC(C)(C)C(C)(C)O2)cc1,56*,-1
COc1ccc([N+](=O)[O-])cc1NCc1ccccc1F,-46,-1
CCc1ccccc1N1CCN(C(=O)c2ccc(N3C(=O)C4CCCCC4C3=O)cc2)CC1 (centres undefined),-1,1
O=[N+]([O-])c1cc(F)c(N2CCOCC2)cc1N1CCCCC1,26,-12
Cc1cc(=O)oc2cc(OCc3ccc([N+](=O)[O-])cc3)ccc12,-5,-2
O=C(CNC(=O)c1ccccc1)NCCc1ccsc1,-12,-4
NC(=O)Cc1nc(-c2cc3ccccc3oc2=O)cs1,-8,-4
O=C1c2[nH]nc(-c3ccc(F)cc3)c2C(c2ccccc2[N+](=O)[O-])N1c1ccccc1 (centres undefined),83*,-1
Cc1cc(C)c2c(=O)n(C(=O)c3cccs3)sc2n1,nt,100*
CSC(=CC(=O)c1sc2scc(C)c2c1C)SC,nt,-8
O=C1OCC2=C1C(c1ccc(F)cc1)Sc1ccccc1N2 (centres undefined),2,1
SMILES,mHTT-CaM PPI inh,Pf apPOL block
COc1ccc(-c2cc(-c3ccccc3)nc(NN)n2)cc1OC,63*,0
O=C(c1ccc(F)cc1)N1CCC(CCNS(=O)(=O)c2ccc(Cl)cc2)CC1,55*,0
O=C(CSc1nnc(-c2ccco2)c(-c2ccco2)n1)Nc1cccc(Br)c1,100*,-3
Cc1ccc([C@H]2C[C@H](O)[C@@H](n3cc(C4CC4)nn3)CN2Cc2cccs2)cc1,100*,-4
Cc1ccc(C2CC(c3ccccc3)=NN2C(=O)CN2CCC(C(N)=O)CC2)cc1 (centres undefined),80*,-8
C=CCOc1ccc(C=Nc2ccc(C(C)C)cc2)c(O)c1,2,4
CC(C)CN1CCC(C(=O)N2CCCC2)CC1,-4,88*
CCOc1ccc(N=C2C(=O)N(CN3CCCCC3)c3ccccc32)cc1,65*,12
CC(C)n1cc(C2=CCN(C(=O)Nc3ccc4c(c3)OCCO4)CC2)c2cccnc21,61*,-5
COc1ccc(-n2nc3c(c2NC(=O)c2ccccc2)CSC3)cc1,31,-1
O=C(c1cn2c(n1)CSCC2)N1CCC(Cc2ccccc2)CC1,57*,1
CCOc1cccc(C2CC(c3cccc(OC)c3)=NC3(CCN(C)CC3)N2)c1O (centres undefined),35,4
COc1ccc(N2CCN(C(=O)C3CCCN(c4cnn(C)c(=O)c4)C3)CC2)cc1 (centres undefined),8,-4
CCc1ccc(NC(=O)CC2SC(=N)NC2=O)cc1 (centres undefined),-4,5
CCCC(C(=O)O)N1C(=O)C(=Cc2ccccc2OC)SC1=S (centres undefined),60*,-60
O=C(NCc1cc(F)cc(F)c1)c1cc2c(s1)CN(C1CCCC1)C2,-3,1
COc1ccccc1C(=O)Nc1ccccc1NC(=O)Nc1ccccc1Cl,-5,-6
Cc1ccc2nc(NC(=O)c3cc([N+](=O)[O-])ccc3Cl)sc2c1,-2,-3
COc1cc(C(CC(=O)N2CCCC2)c2c(OC)cc(OC)c3ccc(=O)oc23)cc(OC)c1OC (centres undefined),14,-1
COCCN=C1Nc2ccccc2NC12CCCN(C(=O)Cc1cccc(OC)c1)C2 (centres undefined),39,-3
COC(=O)c1sccc1NC(=O)N1CCn2cccc2C1C(C)C (centres undefined),-1,-5
O=C1CC(c2ccco2)Sc2nc(-c3ccc(F)cc3)nn21 (centres undefined),100*,-8
CS(=O)(=O)N(CC(=O)Nc1ccc(S(=O)(=O)N2CCCCC2)cc1)c1ccc(F)cc1,8,-13
COCCN=C1Nc2ccccc2CNC12CCN(C(=O)Cc1cccc(C)c1)C2 (centres undefined),20,-3
O=C(NCCCc1ccccc1)C1(n2cccc2)CCCCC1,51*,-6
SMILES,mHTT-CaM PPI inh,Pf apPOL block
Cc1c(CC(Cl)(Cl)Cl)c2c(n1-c1ccccc1[N+](=O)[O-])CCCC2=O,33,-6
O=C(Nc1nc2ccccc2[nH]1)C1CCN(c2cc(-n3ccnc3)ncn2)CC1,11,-13
COC(=O)[C@H](CC(C)C)N(CCc1cn(Cc2ccc(C)cc2)nn1)S(=O)(=O)c1ccc(F)cc1Br,72*,2
O=[N+]([O-])c1ncn(Cc2cccc(Br)c2)n1,-3,3
CN(C)S(=O)(=O)Oc1ccc(-c2noc(-c3ccc(Oc4cc(Cl)cc(Cl)c4)o3)n2)cc1,nt,59*
O=C1c2ccccc2Sc2cc(-c3noc(-c4ccc5c(c4)OCO5)n3)ccc2N1C1CC1,-3,-2
CC(C)CC1C(=O)N(Cc2cn(Cc3ccco3)nn2)CCS(=O)(=O)N1Cc1ccc(-c2ccc(F)nc2)cc1 (centres undefined),60*,-6
Cc1ccc2[nH]c3c(c2c1)CCC1C3=NNC1c1ccco1 (centres undefined),79*,-4
O=C(O)c1ccc(CN2CCOCC2)cc1,-2,-3
CCOc1ccccc1C(=O)Nc1cc(C)ccn1,-16,-2
Cc1ccc(N2C(=O)C3C4C=CC(C5CC45)C3C2=O)cc1Cl (centres undefined),0,2
COC(=O)C1CN(Cc2ccccc2)CCS(=O)(=O)N1Cc1ccccc1 (centres undefined),-6,2
Cc1nn(C)c2c(=O)n(CC(=O)NCc3cccc(C(F)(F)F)c3)ccc12,-6,1
O=C(Nc1ccccc1C(=O)O)c1ccccc1,-3,-120
CCC(=O)N1CCc2cc(OC)c(OC)cc2C1COc1ccc(OC)cc1 (centres undefined),2,2
